Compound activity (PubChem BioAssay)
CYP2C9 inhib: blocks human cytochrome P450 2C9; inhibition, % at 5 µM; CYP2C9 Supersomes, luciferin-H conversion, luminescence; P11712; AID 777; 96,000 tested, 20% active;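 active means blocking of liver enzyme CYP2C9 beyond about 50% at 5 µM, limit read from the data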
Target sequence (P11712 whole entry, looked up): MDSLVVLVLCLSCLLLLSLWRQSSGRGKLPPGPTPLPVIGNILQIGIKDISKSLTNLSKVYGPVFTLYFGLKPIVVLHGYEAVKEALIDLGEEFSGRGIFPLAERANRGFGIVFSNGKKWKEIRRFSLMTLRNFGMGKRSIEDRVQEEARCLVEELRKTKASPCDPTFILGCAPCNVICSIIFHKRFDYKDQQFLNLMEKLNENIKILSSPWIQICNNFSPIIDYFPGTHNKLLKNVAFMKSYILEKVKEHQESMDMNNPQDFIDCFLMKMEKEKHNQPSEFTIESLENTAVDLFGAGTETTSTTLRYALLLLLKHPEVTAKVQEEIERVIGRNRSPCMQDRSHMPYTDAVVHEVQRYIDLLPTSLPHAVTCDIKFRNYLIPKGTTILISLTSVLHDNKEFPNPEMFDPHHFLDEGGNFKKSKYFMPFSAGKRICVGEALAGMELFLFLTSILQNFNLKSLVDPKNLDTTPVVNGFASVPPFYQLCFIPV
E-sel TNF inh: TNF alpha driven E-selectin expression inhibition; HUVEC TNFa-induced E-selectin immunofluorescence, high content; inhibition, % at 2 µM; 120,000 tested, 0.71% active; AID 1246;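 active means inhibition above the batch mean plus 3 SD, and confirmed as a hit on visual image review, cut at about 43% in these data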;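 further: 0% = TNF-stimulated DMSO wells and 100% = unstimulated control wells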
F-actin modifier: cytoskeleton assembly modification; 91,000 tested, 0.18% active; inhibition, % at 2 µM; HUVEC TNFa F-actin phalloidin imaging, high content;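 active means inhibition above the batch mean plus 3 SD and confirmed as a hit by visual image inspection, cut at about 30% in these data, passing the limit was not always enough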
CYP2C9 act: increases human cytochrome P450 2C9 activity. P11712. recombinant CYP2C9, luciferin-H conversion, luminescence; active compounds read high; factor 1 = untreated enzyme, 0 = blocked. activation factor at 5 µM. 96,000 tested, 1.4% active. AID 1024;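 active means activation factor of 2 or more for CYP2C9 at a 5 µM dose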;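 further: 0 = sulfaphenazole-blocked wells and 1 = vehicle-only wells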
CYP2C19 inhib: blocks human cytochrome P450 2C19 | P33261 | CYP2C19 Supersomes, luciferin-H EGE luminescence, 30 min | inhibition, % at 5 µM | 96,000 tested, 21% active;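 active means CYP2C19 inhibition above a set limit at 5 µM in the primary screen, cut at about 50% in these data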;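 further: plate controls were negative control wells for no effect and 2.5 mM tranylcypromine positive control for full effect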
CYP2C19 act: cytochrome P450 2C19 (human) activation; recombinant CYP2C19, luciferin-H EGE luminescence; active compounds read high; 0 = fully inhibited enzyme, 1 = untreated enzyme; activation factor at 5 µM; 96,000 tested, under 10 active;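 active means activation factor of at least 2 at 5 µM in the primary screen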;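 further: 0 = wells with 2.5 mM tranylcypromine and 1 = vehicle-only wells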
* marks the source's active call; other numbers are inactive results; . = not tested or not shown. Only some compounds are listed: those with a hit (about 22% of all), similar ones and a draw of the others.

SMILES	CYP2C9 inhib	E-sel TNF inh	F-actin modifier	CYP2C9 act	CYP2C19 inhib	CYP2C19 act
Cc1ccc(C(=O)CSc2nc3ccccc3c(=O)[nH]2)cc1	75*	11	.	0.3	43	0.6
COc1ccc(Cl)cc1NC(=O)NC1CCCCC1	-14	2	40	1.1	21	0.8
COc1cccc(CNn2cnnc2)c1OCc1ccccc1F	30	2	-8	0.7	76*	0.2
O=C(NCc1ccco1)C1CCN(C(=O)c2cc3sccc3n2Cc2ccc(F)cc2)CC1	98*	-22	-1	0	86*	0.1
O=C(c1ccco1)N1CCN(C(c2ccccc2F)c2nnnn2Cc2cccs2)CC1 (stereo not drawn)	14	-18	6	0.9	8	0.9
Fc1ccc(CSc2nnc(-c3cccnc3)n2Cc2ccco2)cc1	32	.	20	0.7	36	0.6
COc1cc(O)oc1C=Nc1ccc(Cl)cc1Cl	18	0	-14	0.8	69*	0.3
COCCn1c(SCC(=O)c2ccc(F)cc2)nnc1C(C)C	79*	-37	.	0.2	76*	0.2
CC(C)NC(=O)c1ccc(COCC(F)(F)C(F)F)cc1	-23	7	.	1.2	84*	0.2
CCOc1ccc(-c2noc(CCCC(N)=O)n2)cc1OC	14	1	0	0.9	0	1
CCCCS(=O)(=O)/C=C\C1C2C=CC(C2)C1S(=O)(=O)CCCC (stereo not drawn)	52*	-18	-30	0.5	76*	0.2
CN1CCN(S(=O)(=O)c2ccc(N(C)CC(=O)Nc3ccc(F)cc3)nc2)CC1	.	23	.	.	.	.
Cc1cccc(-c2nc3ccccc3c3nncn23)c1	16	-15	-1	0.8	54*	0.5
COc1ccc(NC(=O)N2CCCc3ccccc32)cc1	30	-10	-13	0.7	69*	0.3
O=C(c1n[nH]c2ccccc12)N1CCN(S(=O)(=O)c2ccc3ccccc3c2)CC1	56*	.	.	0.4	22	0.8
Cc1ccc(C)c(NC(=O)c2ccccc2O)c1	51*	-4	30	0.5	33	0.7
Cn1ccs/c1=N\S(=O)(=O)c1ccc(Br)cc1	-141	-34	-15	2.4*	37	0.6
COC(=O)c1ccccc1S(=O)(=O)N(Cc1ccco1)Cc1cc2cc(OC)ccc2[nH]c1=O	45	-6	43	0.5	68*	0.3
Oc1ccc(Br)cc1-c1cc(-c2ccccc2F)[nH]n1	29	.	10	0.7	16	0.8
O=C(NCc1ccccn1)c1ccc(CS(=O)(=O)Cc2ccc(Cl)cc2)o1	7	.	-2	0.9	13	0.9
Cc1ccc(-c2nc(C#N)c(NCCN3CCCCC3)o2)cc1	31	-21	9	0.7	12	0.9
c1ccc(CCNc2nnnn2-c2ccccc2)cc1	21	-17	-3	0.8	58*	0.4
Cc1cccc(C)c1N(CC(O)Cn1c2ccccc2c2ccccc21)S(C)(=O)=O (stereo not drawn)	72*	7	-4	0.3	80*	0.2
O=C(c1ccco1)N1CCN(S(=O)(=O)c2cccc(C(F)(F)F)c2)CC1	71*	24	6	0.3	83*	0.2
COCCn1c(COc2ccc(Cl)cc2)nnc1SCC(N)=O	-4	-6	-16	1	-2	1
SMILES	CYP2C9 inhib	E-sel TNF inh	F-actin modifier	CYP2C9 act	CYP2C19 inhib	CYP2C19 act
COC(=O)c1ccc(C2C(C#N)=C(C)NC3=C2C(=O)CC(C)(C)C3)cc1 (stereo not drawn)	36	-10	5	0.6	24	0.8
CCCc1ccc(OCc2ccc(C(=O)OC)o2)c(OC)c1	41	11	0	0.6	36	0.6
Cc1ccc(-c2cc(C)nc3ncnn23)cc1	8	.	4	0.9	19	0.8
CN(C(=O)CCc1nc2ccccc2s1)c1ccccc1	1	7	7	1	70*	0.3
O=C(Nc1cccc(NC(=O)c2ccc(-c3ccc(Br)cc3)o2)c1)c1ccccc1	-8	-16	-18	1.1	-18	1.2
Cc1nn(Cc2ccc(Cl)cc2)c(C)c1NC(=O)CSc1nc2c(c(C(F)(F)F)n1)CCc1ccccc1-2	72*	-45	-2	0.3	28	0.7
O=C1C(Cl)=C(N2CCN(Cc3ccccc3)CC2)C(=O)N1Cc1ccccc1	55*	8	2	0.5	15	0.8
CCCCCOC(=O)C1C2C=CC3(CN(c4ccccc4C)C(=O)C13)O2 (stereo not drawn)	8	.	15	0.9	14	0.9
